# Source: PubChem BioAssay (Tox21)
# Inconclusive results are not listed. The source made the active and inactive calls. Calls follow the shape of the dose curve; as a rule, active = well fitted cell-killing curve with a large enough effect in the repeat runs; inconclusive = weak or mixed curves, or effect the other way; inactive = no such curve, though single readings can be large or run the other way. Non-standard residues stand in square brackets, D forms with d. Residues, ends and D or L forms follow the SMILES beside them. *: point of attachment. Sta = CC(C)C[C@H](N)[C@@H](O)CC(=O)O; Isovaleryl = CC(C)CC(=O)*
# Test: qHTS assay to identify small molecule agonists of the estrogen receptor alpha (ER-alpha) signaling pathway in the presence of an antagonist - cell viability counter screen (AID 1259386);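 also: cells exposed to compounds for 22 h at 37 °C before the viability read; nearly all actives have a fitted effect of over 30% in size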
# Settings: VM7Luc4E2 viability, CellTiter-Fluor fluorescence, 22 h; series mostly up to 92.4 µM; activity change, negative = cytotoxicity: at the top concentration
# Text: National Center for Advancing Translational Sciences [NCATS]
# NIH Chemical Genomics Center [NCGC]
# U.S. Environmental Protection Agency [EPA]
# National Institutes of Environmental Health Sciences [NIEHS]
# National Toxicology Program [NTP]
# U.S. Food and Drug Administration [FDA]
# Estrogen receptor (ER), a member of nuclear hormone receptor plays an important role in development, metabolic homeostasis and reproduction. Two subtypes of ER, ER-alpha and ER-beta, have similar expression patterns with some uniqueness in both types. Endocrine disrupting chemicals (EDCs) and their interactions with steroid hormone receptors like ER causes disruption of normal endocrine function. Therefore, it is important to understand the effect of environmental chemicals in ER signaling pathway. For identifying ER agonists, VM7Luc4E2 cell line has been used in the current assay.
# VM7Luc4E2 cell line (provided by Denison MS, University of California) endogenously expresses full-length ER-alpha and is stably transfected with a plasmid containing four estrogen responsive elements (ERE) upstream of a luciferase reporter gene. This current screening for measuring luciferase reporter gene activity using VM7Luc4E2 cells against Tox21 10K library collection is a confirmation study on agonist mode screening in presence of ER-antagonist (ICI-182,780) at 10.0nM final concentration. The cytotoxicity of the compounds was tested in parallel by measuring the cell viability using CellTiter-Fluor assay system (Promega, Madison, WI) in the same wells.
# Tox21 Assay Protocol Summary:
# VM7Luc4E2 cells were cultured in phenol red free assay medium containing 10% charcoal stripped FBS for 5 days prior to the assay. The cells were dispensed at 4,000 cells in 4uL of assay medium per well into white wall/solid-bottom 1536-well plates (Corning Life Sciences, Corning, NY) using a Multidrop Combi (Thermo Fisher Scientific Inc., Waltham, MA) dispenser. After the assay plates were incubated at 37C and 5% CO2 for 24hr, 1uL of 10.0nM (final concentration) ICI-182,780 or assay buffer was added using two separate tips of Flying Reagent Dispenser (FRD, Aurora Discovery, San Diego, CA). Then 23nL of compounds dissolved in DMSO at 15 concentrations and positive controls or DMSO only was transferred to the assay plates by a Pintool station (Wako, San Diego, CA). The assay plates were incubated at 37C and 5% CO2 for 22hr. After 21hr incubation at 37C, 1uL/well CellTiter-Fluor reagent (Promega Corporation, Madison, WI) was added to each well using FRD and after 1hr incubation at 37C and 5% CO2, the fluorescence signal was measured on ViewLux plate reader (PerkinElmer, Shelton, CT).
# % is scaled to controls: 0 for no effect and ±100 for the full control effect.
row,Compound,"activity change, negative = cytotoxicity"
1,CC(C)(O)c1ccc(C(C)(C)O)cc1,-0.284% (inactive)
2,C/C=C(\C)C=O,3.46% (inactive)
3,C[C@@H]1NC(=O)[C@@H](N)CNC(=O)[C@H](C2CCNC(N)=N2)NC(=O)/C(=C/NC(N)=O)NC(=O)[C@H](CNC(=O)C[C@@H](N)CCCN)NC1=O (stereo not given in full),-0.264% [at 0.349 µM] (inactive)
4,C=CCCCCCCCCOC(C)=O,0.412% (inactive)
5,C=CCOC(=O)CCCCCCCC,3.82% (inactive)
6,CCCC(=O)CC,4.61% (inactive)
7,CCCCCCCCS(=O)(=O)O,1.41% (inactive)
8,CCOC(=O)c1ccc(N(C)C)cc1,0.431% (inactive)
9,O=C[C@@H](O)[C@H](O)[C@H](O)CO,-1.61% (inactive)
10,CN(C)CCc1c[nH]c2ccc(CS(=O)(=O)N3CCCC3)cc12,5.62% [at 42.5 µM] (inactive)
11,N[C@H]1C(O)O[C@H](CO)[C@@H](O)[C@@H]1O (stereo not given in full),-0.737% [at 42.5 µM] (inactive)
12,COC(=O)c1ccc(NC(C)=O)cc1OC,0.798% [at 42.5 µM] (inactive)
13,CN(C)c1ccncc1,-3.01% (inactive)
14,CCOC(=O)COc1ccc2c(C)c(CCN(CC)CC)c(=O)oc2c1Cl,3.28% [at 42.5 µM] (inactive)
15,C=CC(C)(CCC=C(C)C)OC(=O)C(C)C (stereo not given),1.77% (inactive)
16,O=C1Nc2ccccc2C1=O,0.0446% (inactive)
17,N#Cc1cc(NC(=O)C(=O)O)c(Cl)c(NC(=O)C(=O)O)c1,2.15% [at 42.5 µM] (inactive)
18,c1coc(Cn2cccc2)c1,1.01% (inactive)
19,C=C(C)C(=O)OCCOC1CC2CC1C1C=CCC21 (stereo not given),2.32% (inactive)
20,CC(C)(C)OC(=O)c1ccccc1C(=O)O,2.01% (inactive)

row,Compound,"activity change, negative = cytotoxicity"
1,O=C1c2ccccc2C(=O)N1CO,-2.66% (inactive)
2,c1cc2ccc3ccc4ccc5cccc6c(c1)c2c3c4c56,1.86% [at 3.27 µM] (inactive)
3,CNCCc1ccccn1,1.12% [at 42.5 µM] (inactive)
4,C=COCCCCO,-3.57% (inactive)
5,CCC(=O)OCCOc1ccccc1,-5.76% (inactive)
6,NCC1CCC(C(=O)Oc2ccc(CCC(=O)O)cc2)CC1 (stereo not given),-1.57% [at 42.5 µM] (inactive)
7,CC(C)C(C)C,0.808% (inactive)
8,CN(C)CCCN(C)C,0.833% [at 8.39 µM] (inactive)
9,CC(C)(C)C(=O)CC(=O)C(C)(C)C,6.96% (inactive)
10,CNC(C)=O,5.3% (inactive)
11,CCOC(=O)CC,0.941% (inactive)
12,Cc1cc(=O)oc2cc(O[C@@H]3SC[C@@H](O)[C@H](O)[C@H]3O)ccc12,0.621% [at 42.5 µM] (inactive)
13,C=CC(=O)OCCOCCOCC,0.724% (inactive)
14,CC(C)CC(=O)N[C@H](C(=O)N[C@H](C(=O)N[C@@H](CC(C)C)[C@@H](O)CC(=O)N[C@@H](C)C(=O)N[C@@H](CC(C)C)[C@@H](O)CC(=O)O)C(C)C)C(C)C (Isovaleryl-VV[Sta]A[Sta]-OH),0.87% [at 42.5 µM] (inactive)
15,CCCCN(CCCC)CCCCCCN(CCCC)CCCC,0.956% (inactive)
16,COc1ccc(Cl)cc1C,0.791% (inactive)
17,C/C=C/C(=O)CCCC,7.31% (inactive)
18,CC(O)CCCCn1c(=O)c2c(ncn2C)n(C)c1=O (stereo not given),3.6% [at 42.5 µM] (inactive)
19,Cc1ccc(N)nc1,1.75% (inactive)
20,C[n+]1ccccc1/C=N/O,0.847% [at 42.5 µM] (inactive)
